High-throughput results (PubChem)
Rango release inh: prevents RanGTP from dissociating the Rango-importin beta complex; O95149+P62826; Biochemical FRET Rango-importin beta, RanGTP-induced dissociation; Potency, µM (doses to about 46.1 µM), inactives show at the top dose activity change, negative = inhibition; 340,000 compounds, 0.071% hits; calls by dose curve; further: % of control where 0% means no effect; nearly all actives have a fitted effect of over 45% in size
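FRET read at 45 min, room temperature: inhibitors block the CFP/YFP signal rise when RanGTP (0.6 uM Ran, 2 mM GTP, 0.2 uM RCC1) frees Rango (0.1 uM) from importin beta (0.25 uM). Pre-read after 5 min compound exposure flags interference.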
S-ASM inh: human S-ASM enzyme inhibition | placental ASM, HMU-PC fluorogenic substrate, 60 min | Potency, µM (doses to about 57.5 µM), for the others: at the highest dose activity change, negative = inhibition, usual class: inhibitors | 340,000 compounds, 0.006% hits
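Fluorescence read-out (Ex 386 nm, Em 447 nm) after stopping the reaction at pH 10. Enzyme: ASM from human placenta; substrate HMU-PC0, 9 uM final; 60 min, 37 °C. Compound preincubation 10 min, ambient temperature.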
Vif-A3F inh: blocks the Vif interaction with APOBEC3F | HeLa A3F-eYFP + Vif (tagged APOBEC3F with the HIV-1 protein that degrades it), YFP fluorescence increase | Potency, µM (top dose mostly 46.1 µM), for inactives: at the top dose activity, negative = active | 390,000 compounds, 0.2% hits; further: % of control where 0% means no effect; nearly all actives have a fitted effect of over 65% in size
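Fluorescence increase (Ex 488/Em 500-530) after overnight compound treatment at 37 deg C flags inhibition of Vif-driven A3F-eYFP loss in stable HeLa A3F-eYFP/Vif cells seeded overnight beforehand.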
Rango-impB inh: Rango-importin beta binding inhibition | Q14974 | Rango CFP/YFP FRET sensor + importin beta, 45 min | Potency, µM (highest dose often 92.2 µM), inactives show at the top dose inhibition of complex formation | 340,000 compounds, 0.031% hits | AID 540263; calls by dose curve;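 further: 0% = DMSO wells and 100% = buffer wells lacking importin beta; nearly all actives have a fitted effect of over 15% in size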
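Inhibition scored from the CFP 486 nm/YFP 530 nm FRET ratio 45 min after adding 0.125 microM importin beta to 50 nM Rango biosensor preincubated 5 min with compound (room temperature, PBS with DTT, Tween-20, BSA). No-importin wells as positive control.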
Eya2 phos inh: blocks the phosphatase activity of human Eya2. recombinant Eya2, OMFP fluorescence dephosphorylation (OMFP is methylfluorescein phosphate). Potency, µM (doses to about 76.9 µM), for inactives: at the top dose activity, negative = inhibition, usual class: inhibitors. 330,000 compounds, 0.006% hits; further: on the % scale 0 is the no-effect control and ±100 the full control effect
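Eya2 protein (added as 0.2 uM solution) was preincubated with compound for 10 min at ambient temperature in 50 mM HEPES pH 7.5, 50 mM NaCl, 5 uM MgCl2, 0.05% BSA, 1 mM DTT. OMFP (added at 50 uM) then reacted 10 min; fluorescence read at 485/525 nm.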
Vif-APOBEC3G blk: Vif-A3G binding inhibition; AID 602310; Potency, µM (highest dose often 46.1 µM), for the others: at the highest dose activity, negative = active, hits mostly inhibitors; 410,000 compounds, 0.076% hits; HeLa A3G-eYFP + Vif (tagged APOBEC3G with the HIV-1 protein that degrades it), YFP fluorescence, overnight; further: on the % scale 0 is the no-effect control and ±100 the full control effect; nearly all actives have a fitted effect of over 60% in size
Target sequence (Q9HC16 whole entry, looked up): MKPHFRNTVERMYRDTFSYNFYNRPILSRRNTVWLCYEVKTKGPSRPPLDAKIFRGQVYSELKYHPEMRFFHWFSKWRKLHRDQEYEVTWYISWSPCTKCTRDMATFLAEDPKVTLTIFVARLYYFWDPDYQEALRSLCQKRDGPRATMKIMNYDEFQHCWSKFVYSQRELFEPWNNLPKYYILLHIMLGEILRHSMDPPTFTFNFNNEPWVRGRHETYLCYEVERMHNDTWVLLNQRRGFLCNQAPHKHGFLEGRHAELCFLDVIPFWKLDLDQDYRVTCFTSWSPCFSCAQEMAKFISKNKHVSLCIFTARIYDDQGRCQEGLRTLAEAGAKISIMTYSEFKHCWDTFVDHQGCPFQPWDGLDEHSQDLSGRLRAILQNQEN
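HeLa cells stably expressing Vif and C-terminally eYFP-tagged A3G, seeded overnight at 37 deg C, then exposed to compound by pintool overnight at 37 deg C. Rise in yellow fluorescence (Ex 488/Em 500-530, Acumen) marks blocked Vif-driven A3G degradation.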
An asterisk follows results filed as active; ! = not confirmed by another sample; [ ] = dose if it differs, or a comment. The list is not random: actives were taken first. Their share in the collection is about 0.34%. Unless noted, the call rests on the fitted dose curve; in most records, active means well fitted curve in the direction sought with a large enough effect; inconclusive means small, poorly fitted or top-dose-only effect, or another doubt; inactive means no such curve, though single readings can be large; an effect the other way counts as inactive or inconclusive. Potency means the concentration at half of the fitted maximal effect.

How did Cc1ccc2nc(/C(C#N)=C\c3ccc([N+](=O)[O-])o3)[nH]c2c1 do in these assays?
Rango release inh: inconclusive; S-ASM inh: -17%; Vif-A3F inh: inconclusive; Rango-impB inh: inconclusive; Eya2 phos inh: 1%; Vif-APOBEC3G blk: 6.3µM*

Results for CCOC(=O)c1sc2nc3c(cc2c1N)COC(C)(CC)C3 (stereo unspecified) ?
Rango release inh: inconclusive; S-ASM inh: 285%; Vif-A3F inh: 1%; Rango-impB inh: inconclusive; Eya2 phos inh: 3%; Vif-APOBEC3G blk: 0%

Results for Cc1ccc(NC(=O)CSc2nc(-c3ccc(C(C)(C)C)cc3)nc3cc(=O)[nH]n23)cc1C ?
Vif-A3F inh: inconclusive; Vif-APOBEC3G blk: -3%

Results for CCCCCNC(=O)C(C#N)c1nc2ccccc2nc1N1CCCC1 (stereo unspecified) ?
Rango release inh: inconclusive; S-ASM inh: 150%; Vif-A3F inh: 7.1µM*; Rango-impB inh: inconclusive; Eya2 phos inh: 27%; Vif-APOBEC3G blk: -17%

What do the screens show for `CCC1(C)Cc2nc3sc(C(=O)O)c(N)c3cc2CO1` (stereo unspecified)?
Rango release inh: 18µM*; S-ASM inh: 0%; Vif-A3F inh: -8%; Rango-impB inh: inconclusive; Eya2 phos inh: -22%; Vif-APOBEC3G blk: -4%

Results for O=C(C[N+]1(CC(O)c2ccccc2)CCCCC1)c1ccccc1 (stereo unspecified) ?
Vif-APOBEC3G blk: 4%

How did CCOc1ccc(CNC(=O)c2ccccc2NC(=O)c2nsc3ccccc23)cc1 do in these assays?
Vif-A3F inh: 7.9µM*; Vif-APOBEC3G blk: -11%

What do the screens show for `Cc1ccc2nc(/C(C#N)=C/c3ccc(-c4ccccc4C(=O)O)o3)[nH]c2c1`?
Rango release inh: inconclusive; S-ASM inh: -6%; Vif-A3F inh: 11µM*; Rango-impB inh: inconclusive; Eya2 phos inh: inconclusive; Vif-APOBEC3G blk: inconclusive

What do the screens show for `Cc1cc(N(C)C)c(C)cc1/C=C/c1ccnc2ccccc12`?
Vif-APOBEC3G blk: 14µM*

How did COc1ccc2oc(-c3cccc(NC(=O)c4sc5c([N+](=O)[O-])cccc5c4Cl)c3)nc2c1 do in these assays?
Vif-A3F inh: 7%; Vif-APOBEC3G blk: 5%

Results for O=C(c1ccccc1)C1C(=O)c2ccccc2C1=O ?
Rango release inh: -13%; S-ASM inh: 0%; Vif-A3F inh: 35µM*; Rango-impB inh: 3%; Eya2 phos inh: -2%; Vif-APOBEC3G blk: inconclusive

What do the screens show for `O=C1Nc2ccc(S(=O)(=O)NCc3ccccn3)c3cccc1c23`?
Rango release inh: 7.3µM*; S-ASM inh: inactive; Vif-A3F inh: -15%; Rango-impB inh: inconclusive; Eya2 phos inh: 20%; Vif-APOBEC3G blk: 4%

What do the screens show for `CCN(CC)S(=O)(=O)c1ccc(N2CCCCC2)c(NC(=O)/C(C#N)=C/c2ccc(OC)cc2)c1`?
Rango release inh: 3%; S-ASM inh: -1%; Vif-A3F inh: -1%; Rango-impB inh: 1%; Eya2 phos inh: 0%; Vif-APOBEC3G blk: 0%

Results for Cc1nc2c3cc(F)ccc3n(Cc3ccccc3F)c2s1 ?
Rango release inh: 0%; S-ASM inh: -7%; Vif-A3F inh: -15%; Rango-impB inh: 4%; Eya2 phos inh: 1%; Vif-APOBEC3G blk: inconclusive

What do the screens show for `CC(C)N1CCc2c(sc(NC(=O)c3nc4ccccc4s3)c2C(N)=O)C1`?
Rango release inh: inconclusive; S-ASM inh: 10%; Vif-A3F inh: inconclusive; Rango-impB inh: inconclusive; Eya2 phos inh: -28%; Vif-APOBEC3G blk: -15%

Results for O=[N+]([O-])c1ccc(N/N=C/C=C/c2ccco2)cc1 ?
Rango release inh: inconclusive; S-ASM inh: -4%; Vif-A3F inh: 11µM*; Rango-impB inh: inconclusive; Vif-APOBEC3G blk: inconclusive

What do the screens show for `CCN1CCN(c2nc3ccccc3nc2C(C#N)S(=O)(=O)c2ccc(C)cc2)CC1` (stereo unspecified)?
Rango release inh: inconclusive; S-ASM inh: 1%; Vif-A3F inh: -17%; Rango-impB inh: inconclusive; Eya2 phos inh: -5%; Vif-APOBEC3G blk: 1%

What do the screens show for `CCOc1ccccc1N1CC(c2nc3ccccc3n2Cc2c(C)cc(C)cc2C)CC1=O` (stereo unspecified)?
Vif-A3F inh: 13µM*; Vif-APOBEC3G blk: -27%

How did CN(C)c1ccc(/C=C/c2ccnc3c(Cl)ccc(Cl)c23)cc1 do in these assays?
Vif-APOBEC3G blk: 3.5µM*

What do the screens show for `CCOc1cc(/C=C2\SC(=NC)N(C)C2=O)cc(Cl)c1OC(C)=O`?
Rango release inh: 4.6µM*[inhibitor]; S-ASM inh: -24%; Vif-A3F inh: -5%; Rango-impB inh: inconclusive; Eya2 phos inh: 7%; Vif-APOBEC3G blk: -8%

How did CCCCCCCCCC[n+]1cc(Br)cc(Br)c1 do in these assays?
Vif-APOBEC3G blk: -9%

Results for CN1CCN(C(CNC(=O)C(=O)Nc2ccccc2)c2ccc3c(c2)OCO3)CC1 (stereo unspecified) ?
Vif-A3F inh: 1%; Vif-APOBEC3G blk: 1%

Results for CCOC(=O)c1ccc(N=Nc2c(C)c(C#N)c(O)[nH]c2=O)cc1 ?
Rango release inh: -29%; S-ASM inh: -20%; Vif-A3F inh: 10µM*; Rango-impB inh: inconclusive; Eya2 phos inh: inconclusive; Vif-APOBEC3G blk: -11%

What do the screens show for `CCOc1ccccc1N1CC(c2nc3ccccc3n2CCOc2ccc(OC)cc2)CC1=O` (stereo unspecified)?
Vif-A3F inh: -8%; Vif-APOBEC3G blk: -8%

Results for CC(C)N1CCc2c(sc(NC(=O)c3cc(-c4cccs4)nc4ccccc34)c2C(N)=O)C1 ?
Rango release inh: inconclusive; S-ASM inh: -29%; Vif-A3F inh: inconclusive; Rango-impB inh: inconclusive; Eya2 phos inh: -4%; Vif-APOBEC3G blk: 7.1µM*

How did CC(C)OC(=O)c1cc(C(=O)c2cc(F)ccc2O)coc1=N do in these assays?
Rango release inh: inconclusive; S-ASM inh: 157%; Vif-A3F inh: 11µM*; Rango-impB inh: inconclusive; Eya2 phos inh: 6%; Vif-APOBEC3G blk: inconclusive

Results for N#C/C(=C\c1ccc(Sc2ccccc2)o1)c1nc2ccccc2[nH]1 ?
Rango release inh: inconclusive; S-ASM inh: -13%; Vif-A3F inh: inconclusive; Rango-impB inh: inconclusive; Eya2 phos inh: 27%; Vif-APOBEC3G blk: inconclusive

What do the screens show for `Cc1cc(C(=O)N/N=C\c2cc(C(C)(C)C)ccc2O)n[nH]1`?
Rango release inh: -15%; S-ASM inh: 7%; Vif-A3F inh: 5%; Rango-impB inh: 4%; Eya2 phos inh: 3%; Vif-APOBEC3G blk: -19%
